This is part of a sample that, as a whole, favours compounds with a hit. Of some 83,000 tested, about 20% had one in any assay.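 Each cell line was grown in a 96-well plate and treated with one concentration of compound for 48 hours. Values below 10 were considered active.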 Calls of active or inactive are those of the source.
Key:
Test in all cases: NCI-60 one-dose screen, 48 h (100 = growth as untreated, 0 = no growth, -100 = all killed)
SK-MEL-2 melanoma = conditions: 10 µM unless noted
EKVX NSCLC = conditions: 10 µM unless noted
SN12C renal = conditions: 10 µM unless noted
UO-31 renal = conditions: 10 µM unless noted
TK-10 renal = conditions: 10 µM unless noted
ACHN renal = conditions: 10 µM unless noted
A498 renal = conditions: 10 µM
HL-60(TB) leukemia = conditions: 10 µM unless noted
CCRF-CEM leukemia = conditions: 10 µM unless noted
MOLT-4 leukemia = conditions: 10 µM unless noted
SR leukemia = conditions: 10 µM unless noted
RPMI-8226 leukemia = conditions: 10 µM unless noted
OVCAR-8 ovarian = conditions: 10 µM unless noted
OVCAR-5 ovarian = conditions: 10 µM unless noted
OVCAR-4 ovarian = conditions: 10 µM unless noted
SK-OV-3 ovarian = conditions: 10 µM unless noted
IGROV1 ovarian = conditions: 10 µM unless noted
OVCAR-3 ovarian = conditions: 10 µM unless noted
HS 578T breast = conditions: 10 µM unless noted

Measured: growth

COC(=O)[C@@H](C)C[C@H](Cc1ccc2ccccc2c1)NC(=O)c1csc([C@@H](C[C@H](C(C)C)N(C)C(=O)[C@@H](NC(=O)[C@H]2CCCCN2C)C(C)C)OC(C)=O)n1
active: ACHN renal 4.23% | HL-60(TB) leukemia 9.43% | MOLT-4 leukemia -2.64% | SR leukemia 6.75%
inactive: SK-MEL-2 melanoma 57.8% | EKVX NSCLC 46.1% | SN12C renal 33.5% | UO-31 renal 23.1% | TK-10 renal 28% | A498 renal 21.7% | CCRF-CEM leukemia 24.2% | RPMI-8226 leukemia 23.3% | OVCAR-8 ovarian 37.9% | OVCAR-5 ovarian 77.6% | OVCAR-4 ovarian 53% | SK-OV-3 ovarian 56.5% | IGROV1 ovarian 22.7% | OVCAR-3 ovarian 55.8% | HS 578T breast 40.8%

CC[C@H](C)[C@H](NC(=O)[C@H]1CCCCN1C)C(=O)N(C)[C@H](CC(=O)c1nc(C(=O)N[C@@H](Cc2ccccc2)C[C@H](C)C(=O)O)cs1)C(C)C
active: HL-60(TB) leukemia -7.69%
inactive: SK-MEL-2 melanoma 37.8% | EKVX NSCLC 91.5% | SN12C renal 83.8% | UO-31 renal 88.6% | TK-10 renal 97.2% | ACHN renal 109% | A498 renal 73.4% | CCRF-CEM leukemia 21.2% | MOLT-4 leukemia 64.4% | SR leukemia 27.8% | RPMI-8226 leukemia 43.2% | OVCAR-8 ovarian 96.9% | OVCAR-5 ovarian 107% | OVCAR-4 ovarian 106% | SK-OV-3 ovarian 91.5% | IGROV1 ovarian 76.5% | OVCAR-3 ovarian 55.8% | HS 578T breast 72.2%

CC1(C)N=C(N)N=C(N)N1c1ccc(CCCCc2ccc(Cl)c(S(=O)(=O)F)c2)c(Cl)c1
active: HL-60(TB) leukemia -43.9% | CCRF-CEM leukemia 3.5% | MOLT-4 leukemia -33.1% | RPMI-8226 leukemia -24.2% | OVCAR-8 ovarian 5.53%
inactive: SK-MEL-2 melanoma 38.7% | EKVX NSCLC 45.3% | SN12C renal 24.6% | UO-31 renal 27.3% | TK-10 renal 41.7% | ACHN renal 28.2% | A498 renal 69.6% | OVCAR-5 ovarian 44.9% | OVCAR-4 ovarian 35.8% | SK-OV-3 ovarian 57.4% | OVCAR-3 ovarian 29.5% | HS 578T breast 75.3%

CC[C@H](C)[C@H](NC(=O)[C@H]1CCCCN1C)C(=O)N(C)[C@H](C[C@@H](O)c1nc(C(=O)N[C@@H](Cc2ccccc2)C[C@H](C)C(=O)O)cs1)C(C)C
inactive: SK-MEL-2 melanoma 41.3% | EKVX NSCLC 91.5% | SN12C renal 90.5% | UO-31 renal 84.1% | TK-10 renal 91.9% | ACHN renal 106% | A498 renal 76.2% | CCRF-CEM leukemia 43.5% | MOLT-4 leukemia 79% | RPMI-8226 leukemia 59.8% | OVCAR-8 ovarian 93.5% | OVCAR-5 ovarian 101% | OVCAR-4 ovarian 98% | SK-OV-3 ovarian 97% | IGROV1 ovarian 76.6% | OVCAR-3 ovarian 63.2%
active: HL-60(TB) leukemia 8.99%

From PubChem BioAssay (NCI)
